Reference: PubChem BioAssay (NCI)
“And” between values parts separate entries of the source, which are not always exact repeats. Identical values can stand only once. The panel holds about 83,000 compounds, 20% with a hit somewhere; the sample as a whole holds those more often.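 Values shown are percent growth following 48 h exposure of cells in 96-well plates to a single concentration of compound; below 10 was considered active.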 A number with no mark means an inactive call. The source made the active and inactive calls. Where a SMILES comes first, the peptide text is derived from it. The star is where a group is joined. Trt = c1ccc(C(c2ccccc2)(c2ccccc2)*)cc1; Cbz = O=C(OCc1ccccc1)*

Tested on: A498 renal
Experiment: NCI-60 one-dose screen, 48 h (100 = growth as untreated, 0 = no growth, -100 = all killed)
Details: 10 µM
Experimental: Growth inhibition of the A498 human tumor cell line is measured as a screen for anti-cancer activity. Cells are grown in 96 well plates and exposed to the test compound for 48 hours. Compounds are tested at a single concentration, which is 10^-5 M for most compounds. The reported endpoint is percent growth (GI% or GIPRCNT), where numbers from 0 - 100% represent growth inhibition, and numbers from -100% - 0 represent cell death. For example, a value of 40 represents 60% growth inhibition. A value of 0 means no net growth occurred over the course of the experiment. A value of -40 indicates 40% of cells at the beginning of the experiment died by the end of the experiment. A value of -100 means all cells are dead at the end of the experiment.
NCI-60 Human Tumor Cell Lines Screen was performed using the standard one-dose NCI protocol, which is described in more detail at https://dtp.cancer.gov/discovery_development/nci-60/default.htm.
Compounds with GIPRCNT values below 10 were considered active. Activity score was based on GIPRCNT using the following formula: […]
Score is 0 for GIPRCNT values of 100 or above, 50 for GIPRCNT values of 0, and 100 for GIPRCNT values of -100.

Compound	growth
O=C(Nc1cccc(Br)c1)Oc1cccc2cccnc12	97.5%
O=C(O)c1c(Cl)c(Cl)c(Cl)c(Cl)c1-c1c2cc(I)c(=O)c(I)c-2oc2c(I)c(O)c(I)cc12	300% and 106%
COc1ccc(-c2cscc2N)cc1	83.3%

Same assay, conditions: 10 µM unless noted

Compound	growth
COc1ccccc1OC(=O)Oc1ccccc1OC	108% and 103%
Nc1ccc(SSc2ccc(N)cc2)cc1	103%
Cc1ccc(C(=Nc2ccccc2)N=P(c2ccccc2)(c2ccccc2)c2ccccc2)cc1	-56.7% (active)
COC(=O)C(CSC(c1ccccc1)(c1ccccc1)c1ccccc1)NC(=O)C(CC(N)=O)NC(=O)OCc1ccccc1 (stereo not drawn) (Cbz-Asn-Cys(Trt)-OMe; configuration not given here)	21.1%
Oc1c(Br)c(Br)c(O)c(Br)c1Br	127%
CC(C)c1ccc2nc3ccc(C(=O)NCCN4CCN(c5ccccc5)CC4)cn3c(=O)c2c1	81.8%
CN1c2ccccc2C(C)(C)C12C=Cc1cc(O)ccc1O2 (stereo not given)	26%
Nc1ncnc2c1ncn2C1OC(CO)C(O)C1O (stereo not given)	123% and 107% and 128%
O=C(/C=C/c1cccc(Cl)c1)c1ccccc1	79.7% and 102%
CN(C)CCOc1ccc2c(c1)C(=O)/C(=C\c1ncc([N+](=O)[O-])n1C)C2	-88% (active)
O=C1c2ccccc2C(=O)c2sc(Nc3ccc(Cl)cc3)nc21	87.3%
CCC(=O)Sc1ccccc1C(=O)Nc1ccc(Cl)cc1	36.8%
COc1cc(NS(C)(=O)=O)ccc1Nc1c2ccccc2nc2ccccc12	-7.27% [2.5 µM] (active)
Cc1ccnc2c1ccc1c(C)ccnc12	19.5%
COc1cc(/C=C/C(C)=O)ccc1O	79.1% and 116%
O=C(Nc1ccc(F)cc1)ON=C1CCCCC1	95.2% [100 µM]
NC(=O)/C=C/C(=O)c1c(Cl)cccc1Cl	-58.4% (active)

Compound	growth
Oc1c(Cl)cc(Cl)c2cccnc12	67.6% and 66.6%
C=C(Cl)C(=NC(C)(C)C)Nc1ccccc1C	105%
CC(=Nc1ccc(N(C)C)cc1)c1ccccc1	70.4%
CCOC(=O)c1c(C)[nH]c(CO)c1C	107%
O=C(/C=C/C=C/c1ccccc1)c1ccco1	106%
O=Nc1ccccc1N=O	110%
CCOC(=O)/C(=C\c1ccc(-c2ccccc2)cc1)C(C)=O	92.2%
CC(C)(C)CC(C)(C)c1ccc(OCCSC(=N)N)cc1	60.2%
Cc1cc2nc(CS)[nH]c2cc1C	95.7%
O=C1c2cccnc2-c2nccc3c2c1nc1cc(Br)ccc13	-52% (active) and -78.4% (active)
O=C(/C=C\c1cc(Br)ccc1O)/C=C/c1cc(Br)ccc1O	-70.1% (active)
C=CCOc1ccc(N=NC(C#N)C#N)cc1	76%
Cc1ccc2nc(C[n+]3ccc4ccccc4c3)ccc2c1	81%
CC1SC(=S)N(c2ccc(Cl)cc2)C1=O (stereo not given)	143% and 122%
CC(C)(C)c1ccc(O)c(C2CCCCC2)c1	107%
O=C1c2ccccc2C(=O)N1c1ccccc1	109%
CNc1ccc(N)cc1	120%

Same assay, conditions: 100 µM

Compound	growth [%]
O=C(Nc1cccc(Br)c1)Oc1cccc2cccnc12	98.6
O=C(O)c1c(Cl)c(Cl)c(Cl)c(Cl)c1-c1c2cc(I)c(=O)c(I)c-2oc2c(I)c(O)c(I)cc12	37.1
COc1ccc(-c2cscc2N)cc1	80.6
